Results from PubChem BioAssay (Tox21).
“And” between values parts separate entries of the source, which are not always exact repeats. Identical values can stand only once. Results filed as inconclusive are left out. Entries that show only a call come without a potency. The source made the active and inactive calls. Unless noted, calls come from the whole dose curve.

How the values were obtained:
[1] = Nuclear factor erythroid 2-related factor 2/antioxidant responsive element (Nrf2/ARE) small molecule agonists: luciferase reporter gene qHTS assay in human keratinocytes (AID 1919969); note: nearly all actives have a fitted effect of over 35% in size; note: potency is the fitted concentration of half-maximal effect
[2] = target: Gonadotropin-releasing hormone receptor (Homo sapiens) (UniProt P30968); assay: Human gonadotropin-releasing hormone receptor (GnRHR) small molecule agonists, calcium flux assay in GnRHR-HEK293 cells (AID 1920063); note: nearly all actives have a fitted effect of over 35% in size
Chain of Gonadotropin-releasing hormone receptor (Homo sapiens) (P30968 whole entry, looked up): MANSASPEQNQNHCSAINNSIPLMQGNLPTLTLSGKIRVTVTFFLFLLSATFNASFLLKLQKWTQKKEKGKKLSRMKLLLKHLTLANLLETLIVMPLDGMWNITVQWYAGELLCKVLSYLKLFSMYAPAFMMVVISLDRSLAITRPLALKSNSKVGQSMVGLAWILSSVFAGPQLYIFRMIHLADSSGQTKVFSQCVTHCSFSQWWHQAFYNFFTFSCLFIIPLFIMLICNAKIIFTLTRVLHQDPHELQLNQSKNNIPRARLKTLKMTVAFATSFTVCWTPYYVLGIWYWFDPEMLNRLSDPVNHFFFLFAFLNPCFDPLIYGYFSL
How it was run: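 Cells: HEK293 stably expressing human GnRHR. Steps: overnight (18 h) culture, 1 h calcium dye loading at 37 C, compound addition, kinetic fluorescence read at 480/540 nm. Each compound tested at 15 concentrations in triplicate.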

[3] = target: KiSS-1 receptor (Homo sapiens) (UniProt Q969F8); assay: Human kisspeptin (KISS1R) small molecule agonists, calcium flux assay in KISS1R-HEK293 cells (AID 1920064; active = well fitted activation curve with a large enough effect in the repeat runs)
Chain of KiSS-1 receptor (Homo sapiens) (Q969F8 whole entry, looked up): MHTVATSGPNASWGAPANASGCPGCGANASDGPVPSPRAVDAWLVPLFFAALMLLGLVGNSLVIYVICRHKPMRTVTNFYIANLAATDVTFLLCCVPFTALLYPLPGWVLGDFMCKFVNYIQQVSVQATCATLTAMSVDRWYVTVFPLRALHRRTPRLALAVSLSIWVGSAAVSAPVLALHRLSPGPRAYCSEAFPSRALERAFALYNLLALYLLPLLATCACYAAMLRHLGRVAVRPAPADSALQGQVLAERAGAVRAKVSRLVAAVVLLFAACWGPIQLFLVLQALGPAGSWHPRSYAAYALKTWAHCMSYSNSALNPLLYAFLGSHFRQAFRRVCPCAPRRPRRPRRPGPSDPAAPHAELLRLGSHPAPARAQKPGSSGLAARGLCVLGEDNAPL
How it was run: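 Cells plated and incubated 18 h; dye added, 1 h at 37 C; compounds in DMSO pinned in; signal read at 480/540 nm every second for 3 min. Each compound tested at 15 concentrations in triplicate.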

[4] = G protein-coupled receptor (GPCR) small molecule agonists, calcium flux assay: HEK293 wild type cell line counter screen (AID 1920065)
How it was run: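 Counter-screen of the Tox21 10K library for non-specific calcium release: dye-loaded cells received compounds in DMSO and were monitored by kinetic fluorescence (480/540 nm, 3 min). Fifteen concentrations, run in triplicate.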

[5] = p53 small molecule agonists, cell-based qHTS assay with human liver microsomes (AID 1963577);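 note: p53 response element beta-lactamase reporter cells with liver microsomes plus NADPH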
How it was run: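 Metabolically competent format: test substances, human liver microsomes and NADPH (both 0.5 mg/mL final) incubated with p53RE-bla cells 16 h at 37 C. Beta-lactamase reporter signal then quantified by fluorescence.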

[6] = p53 small molecule agonists, cell-based qHTS assay with rat liver microsomes (AID 1963578)
How it was run: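 Each plate received p53RE-bla cells, then compound, then rat liver microsomes and NADPH (both 0.5 mg/mL final). Plates were held 16 h at 37 C, and beta-lactamase activity was detected with LiveBLAzer over 2 h.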

[7] = p53 small molecule agonists, cell-based qHTS assay with rat liver microsomes: qHTS cell viability counter screen (AID 1963580); note: nearly all actives have a fitted effect of over 45% in size
How it was run: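 In HCT-116 cells carrying a p53 response element-bla reporter, compounds were metabolically activated in situ by rat liver microsomes with NADPH over 16 h. Cell ATP content then served as the cytotoxicity measure.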

[8] = p53 small molecule agonists, cell-based qHTS assay: qHTS cell viability counter screen (AID 1963581); note: nearly all actives have a fitted effect of over 45% in size; note: potency is the fitted concentration of half-maximal effect
How it was run: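 Cells: HCT-116 with p53 response element-driven beta-lactamase. Treatment: 16 h, 37 C, compounds in DMSO. Read: CellTiter-Glo luminescence after 30 min RT.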

[9] = p53 small molecule agonists, cell-based qHTS assay (AID 1963582; active = well fitted activation curve with a large enough effect in the signal ratio in the repeat runs, not every such curve was filed as active; the % refers to the signal ratio)
How it was run: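 Quantitative HTS in p53RE-bla cells: after a 5 h settling period, compounds delivered in DMSO were left on cells for 16 h at 37 C, and reporter induction was measured as fluorescence following 2 h substrate loading.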

[10] = target: 5-hydroxytryptamine receptor 2A (Homo sapiens) (UniProt P28223); assay: 5-hydroxytryptamine receptor 2A (HTR2A) small molecule antagonists, cell-based qHTS assay (AID 1963586); note: nearly all actives have a fitted effect of over 45% in size
Chain of 5-hydroxytryptamine receptor 2A (Homo sapiens) (P28223 whole entry, looked up): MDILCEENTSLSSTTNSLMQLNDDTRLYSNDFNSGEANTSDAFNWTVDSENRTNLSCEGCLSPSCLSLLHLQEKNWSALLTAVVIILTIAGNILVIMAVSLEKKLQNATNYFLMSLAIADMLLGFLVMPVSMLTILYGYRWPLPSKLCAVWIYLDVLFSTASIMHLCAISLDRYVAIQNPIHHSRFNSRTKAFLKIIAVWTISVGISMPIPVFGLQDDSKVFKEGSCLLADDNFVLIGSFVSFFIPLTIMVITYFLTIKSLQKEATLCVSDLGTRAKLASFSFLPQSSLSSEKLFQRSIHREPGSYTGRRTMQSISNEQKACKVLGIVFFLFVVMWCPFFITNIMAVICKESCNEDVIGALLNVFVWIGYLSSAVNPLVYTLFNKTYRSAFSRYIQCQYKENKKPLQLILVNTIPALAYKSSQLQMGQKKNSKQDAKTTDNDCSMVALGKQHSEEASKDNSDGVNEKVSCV
How it was run: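 Antagonist-mode intracellular calcium assay: DOI (4 nM) added after 5 min compound pre-incubation at room temperature to dye-loaded HTR2A-CHO cells. Fluorescence followed for 3 min, sampled every second.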

[11] = target: 5-hydroxytryptamine receptor 2A (Homo sapiens) (UniProt P28223); assay: 5-hydroxytryptamine receptor 2A (HTR2A) small molecule agonists, cell-based qHTS assay (AID 1963587); note: nearly all actives have a fitted effect of over 30% in size; note: potency is the fitted concentration of half-maximal effect
How it was run: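 HTR2A-CHO cells, plated 18 h at 37 C/5% CO2, dye-loaded 1 h at 37 C; compounds in DMSO added by pin tool (agonist mode). Intracellular calcium flux read as kinetic fluorescence on FDSS over 2 min at 1 s intervals.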

[12] = target: Muscarinic acetylcholine receptor M1 (Homo sapiens) (UniProt P11229); assay: Cholinergic receptor muscarinic 1 (CHRM1) small molecule antagonists, cell-based qHTS assay (AID 1963588); note: nearly all actives have a fitted effect of over 40% in size; note: potency is the fitted concentration of half-maximal effect
Chain of Muscarinic acetylcholine receptor M1 (Homo sapiens) (P11229 whole entry, looked up): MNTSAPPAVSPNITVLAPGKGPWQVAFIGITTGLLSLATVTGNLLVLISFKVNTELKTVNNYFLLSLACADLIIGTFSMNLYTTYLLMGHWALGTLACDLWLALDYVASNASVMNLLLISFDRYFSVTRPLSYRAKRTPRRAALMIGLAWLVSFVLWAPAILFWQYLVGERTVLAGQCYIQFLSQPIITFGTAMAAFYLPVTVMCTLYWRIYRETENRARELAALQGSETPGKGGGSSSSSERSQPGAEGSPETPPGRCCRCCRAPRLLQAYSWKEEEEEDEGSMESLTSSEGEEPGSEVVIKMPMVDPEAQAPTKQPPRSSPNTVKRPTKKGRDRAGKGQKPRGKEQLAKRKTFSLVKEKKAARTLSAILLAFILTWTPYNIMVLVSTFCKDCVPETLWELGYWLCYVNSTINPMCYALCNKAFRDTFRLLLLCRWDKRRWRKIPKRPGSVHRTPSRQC
How it was run: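 CHRM1-CHO calcium-flux assay, antagonist mode. Cells were seeded 18 h, dye-loaded 1 h at 37 C and given compound for 5 min at RT, then acetylcholine was added at 50nM. FDSS fluorescence was read 3 min; 15 concentrations, three runs.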

[13] = target: Muscarinic acetylcholine receptor M1 (Homo sapiens) (UniProt P11229); assay: Cholinergic receptor muscarinic 1 (CHRM1) small molecule agonists, cell-based qHTS assay (AID 1963589); note: nearly all actives have a fitted effect of over 35% in size
How it was run: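 Agonist-mode qHTS in CHO cells stably carrying human muscarinic M1. Intracellular calcium is tracked by fluorescence every second after compound transfer; each compound runs at 15 concentrations in three independent runs.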

[14] = cAMP Responsive Elements (CRE) small molecule antagonists, cell-based qHTS assay (AID 1963591; active = well fitted inhibition curve with a large enough effect in the signal ratio in the repeat runs, not every such curve was filed as active; the % refers to the signal ratio; note: potency is the fitted concentration of half-maximal effect)
How it was run: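 Antagonist mode: test compounds are co-incubated with the adenylyl cyclase activator NKH477 (0.25 uM final) on CRE-bla HEK293T cells for 3 h at 37 °C, followed by LiveBLAzer substrate loading.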

[15] = target: Beta-2 adrenergic receptor (Homo sapiens) (UniProt P07550); assay: Adrenergic beta2 receptor (ADRB2) small molecule antagonists, cell-based qHTS assay (AID 1963592); note: nearly all actives have a fitted effect of over 50% in size; note: potency is the fitted concentration of half-maximal effect
Chain of Beta-2 adrenergic receptor (Homo sapiens) (P07550 whole entry, looked up): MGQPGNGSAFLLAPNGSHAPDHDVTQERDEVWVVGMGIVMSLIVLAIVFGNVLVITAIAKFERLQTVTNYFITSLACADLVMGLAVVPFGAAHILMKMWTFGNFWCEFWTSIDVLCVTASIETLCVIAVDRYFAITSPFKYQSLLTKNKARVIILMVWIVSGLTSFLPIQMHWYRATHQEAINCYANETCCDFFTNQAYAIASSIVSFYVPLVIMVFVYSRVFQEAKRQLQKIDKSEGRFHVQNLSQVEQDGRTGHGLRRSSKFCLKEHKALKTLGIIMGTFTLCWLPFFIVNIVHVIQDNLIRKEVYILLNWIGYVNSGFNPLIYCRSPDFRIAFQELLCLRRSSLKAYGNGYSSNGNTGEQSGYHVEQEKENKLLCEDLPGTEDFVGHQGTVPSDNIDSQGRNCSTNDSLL
How it was run: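 Cells (CHO, stable ADRB2 overexpression) incubated 18-20hr at 37C; compounds added from DMSO; agonist mix (1nM isoproterenol, 100uM IBMX, 25uM Ro-20-1724) added; 0.5hr RT; d2-cAMP and anti-cAMP-cryptate added; 1hr RT; 665/615 nm read.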

[16] = target: D(2) dopamine receptor (Homo sapiens) (UniProt P14416); assay: Dopamine D2 receptor (DRD2) small molecule agonists, cell-based qHTS assay (AID 1963594); note: nearly all actives have a fitted effect of over 35% in size
Chain of D(2) dopamine receptor (Homo sapiens) (P14416 whole entry, looked up): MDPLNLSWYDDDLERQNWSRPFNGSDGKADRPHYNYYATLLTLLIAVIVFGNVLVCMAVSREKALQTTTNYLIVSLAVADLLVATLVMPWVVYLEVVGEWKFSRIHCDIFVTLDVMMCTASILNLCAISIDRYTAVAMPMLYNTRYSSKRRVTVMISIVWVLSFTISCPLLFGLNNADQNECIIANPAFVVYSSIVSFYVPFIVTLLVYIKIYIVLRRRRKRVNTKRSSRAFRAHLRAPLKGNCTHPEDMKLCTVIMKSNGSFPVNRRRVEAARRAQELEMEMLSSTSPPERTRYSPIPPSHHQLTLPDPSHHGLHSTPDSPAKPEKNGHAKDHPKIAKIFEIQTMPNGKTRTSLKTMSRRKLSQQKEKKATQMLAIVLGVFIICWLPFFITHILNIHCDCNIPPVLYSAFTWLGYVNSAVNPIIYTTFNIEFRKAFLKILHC
How it was run: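 HEK293 cells stably expressing DRD2 were cultured 24 h at 37 C, then given Ro20-1724 (0.1 mM final) and compounds for 10 min at room temperature. NKH477 (200nM) was then added for 30 min. cAMP was read by HTRF.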

[17] = p53 small molecule agonists, cell-based qHTS assay with human liver microsomes: qHTS cell viability counter screen (AID 1963579); note: nearly all actives have a fitted effect of over 45% in size; note: potency is the fitted concentration of half-maximal effect
How it was run: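 Tox21 library compounds, delivered from DMSO stocks, were tested on p53RE-bla cells together with 0.5 mg/mL human liver microsomes and 0.5 mg/mL NADPH (final) over 16 h at 37 C; CellTiter-Glo luminescence served as the cytotoxicity measure.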

[18] = cAMP Responsive Elements (CRE) small molecule agonists, cell-based qHTS assay (AID 1963590)
How it was run: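 Agonist mode qHTS in CRE-bla HEK 293T cells: compounds dosed from DMSO for 3 h at 37 C/5% CO2, followed by LiveBLAzer B/G FRET substrate for 2 h at room temperature.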

[19] = target: Beta-2 adrenergic receptor (Homo sapiens) (UniProt P07550); assay: Adrenergic beta2 receptor (ADRB2) small molecule agonists, cell-based qHTS assay (AID 1963593);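 note: CHO cells stably overexpressing human ADRB2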
How it was run: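 CHO cells stably over-expressing ADRB2 were plated overnight at 37C, then dosed with compounds plus a stimulation mix containing 100uM IBMX and 25uM Ro-20-1724 for 0.5hr at room temperature. cAMP was measured by HTRF competition, 1hr.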

[20] = target: D(2) dopamine receptor (Homo sapiens) (UniProt P14416); assay: Dopamine D2 receptor (DRD2) small molecule antagonists, cell-based qHTS assay (AID 1963595; active = well fitted inhibition curve with a large enough effect in the signal ratio in the repeat runs, with a control signal flat; the % refers to the signal ratio)
How it was run: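 Human DRD2 antagonist qHTS measuring cAMP by HTRF. The cells are exposed to compound for 10 min, then to NKH477 (200 nM) and quinpirole (12 nM) for 30 min at RT, with Ro20-1724 (0.1 mM) present throughout.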

| Compound | Potency [1] | Potency [2] | Potency [3] | Potency [4] | Potency [5] | Potency [6] | Potency [7] | Potency [8] | Potency [9] | Potency [10] | Potency [11] | Potency [12] | Potency [13] | Potency [14] | Potency [15] | Potency [16] | Potency [17] | Potency [18] | Potency [19] | Potency [20] |
| --- | --- | --- | --- | --- | --- | --- | --- | --- | --- | --- | --- | --- | --- | --- | --- | --- | --- | --- | --- | --- |
| C#C[C@]1(O)CC[C@H]2[C@@H]3CCc4cc(OC5CCCC5)ccc4[C@H]3CC[C@@]21C | inactive | inactive | inactive | inactive | inactive | inactive | inactive | inactive | inactive | inactive | inactive | inactive | inactive | inactive | inactive | inactive |  |  |  |  |
| CCc1cc(C(C)(C)C)c(O)c(C(C)(C)C)c1 | 34.7 µM (active) | inactive | inactive | inactive | inactive | inactive |  |  | inactive | inactive | inactive | inactive | inactive | inactive | inactive | inactive | inactive | inactive | inactive | inactive |
| CC1CCCNC1 (configuration not stated) | 67.1 µM (active) | inactive | inactive | inactive | inactive | inactive |  | inactive | inactive | inactive | inactive | inactive | inactive | inactive | inactive |  |  | inactive | inactive | inactive |
| CCCCCCCCCCCCCCCCCC[N+](C)(C)Cc1ccccc1 | inactive | inactive | inactive | inactive | inactive | inactive |  | 20.6 µM (active) |  | inactive |  | 0.19 µM (active) | inactive |  | 61.7 µM (active) | inactive | 46.2 µM (active) |  |  |  |
| Oc1cccc(-c2c3nc(c(-c4cccc(O)c4)c4ccc([nH]4)c(-c4cccc(O)c4)c4nc(c(-c5cccc(O)c5)c5ccc2[nH]5)CC4)C=C3)c1 | inactive | inactive | inactive | inactive | inactive | inactive |  |  |  |  | inactive | inactive | inactive | inactive |  |  | inactive | inactive |  |  |
| CCCCCCCCS(=O)C(C)Cc1ccc2c(c1)OCO2 (configuration not stated) | inactive | inactive | inactive | inactive | inactive | inactive |  |  |  |  | inactive | inactive | inactive |  | inactive | inactive | inactive |  | inactive |  |
| CO[C@H]1C=CO[C@@]2(C)Oc3c(C)c(O)c4c(O)c(c5c(c4c3C2=O)=NC2(CCN(CC(C)C)CC2)N=5)NC(=O)/C(C)=C\C=C/[C@H](C)[C@H](O)[C@@H](C)[C@@H](O)[C@@H](C)[C@H](OC(C)=O)[C@@H]1C | inactive | inactive | inactive | inactive | inactive | inactive | inactive | inactive |  |  |  |  |  |  | inactive |  |  |  |  |  |
| Cc1cc(O)ccc1O | 24.6 µM (active) | inactive | inactive | inactive | inactive | inactive | inactive | inactive |  | inactive | inactive | inactive | inactive |  | inactive |  |  |  |  |  |
| CC1=C(/C=C/C(C)=C/C=C/C(C)=C\C=O)C(C)(C)CCC1 | 64.9 µM (active) | inactive | inactive | inactive | inactive | inactive |  | inactive |  | inactive | inactive | inactive | inactive |  | inactive | inactive |  |  |  | inactive |
| CCCOc1ccc2nc(NC(=O)OC)[nH]c2c1 | 7.5 µM (active) | inactive | inactive | inactive | inactive | inactive | inactive |  |  | inactive |  | inactive | inactive |  | inactive | inactive |  |  |  | inactive |
| CCCCCOc1ccccc1/C(=C\SC)n1ccnc1 | 5.96 µM (active) | inactive | inactive | inactive | inactive | inactive | inactive |  | inactive | inactive | inactive | inactive | inactive |  | inactive |  |  |  | inactive | inactive |
| COC(=O)CC(C)CCC=C(C)C (configuration not stated) | 68.6 µM (active) | inactive | inactive | inactive | inactive | inactive |  | inactive | inactive | inactive | inactive | inactive | inactive | inactive | inactive | inactive |  | inactive | inactive | inactive |
| Cc1cccc(Br)c1 | 24.5 µM (active) | inactive | inactive | inactive | inactive | inactive |  |  |  | inactive |  |  | inactive |  | inactive | inactive | 20.6 µM (active) |  | inactive | inactive |
| CCc1cc(Cc2cc(CC)c(N)c(CC)c2)cc(CC)c1N | inactive | inactive | inactive | inactive | inactive | inactive |  |  |  | inactive | inactive |  | inactive | inactive |  |  | 40.8 µM (active) | inactive |  |  |
| Cc1ccc(O)c(O)c1 | 66.6 µM (active) | inactive | inactive | inactive | inactive | inactive |  |  |  |  | inactive | inactive | inactive | inactive | inactive | inactive | inactive | inactive |  |  |
| CCCCCc1ccc(O)cc1 | 34.4 µM (active) | inactive | inactive | inactive | inactive | inactive |  | inactive | inactive | inactive |  |  |  | inactive | inactive | inactive | inactive | inactive | inactive | inactive |
| CCCCCCCOC(=O)c1ccc(O)cc1 | inactive | inactive | inactive | inactive | inactive | inactive |  |  | inactive | inactive | 38.9 µM (active) | inactive | inactive | 38.6 µM (active) and 45.2 µM (active) | inactive | inactive | 36.4 µM (active) |  | inactive |  |
